The entries come from a sample that favours hits as a whole.
TDP1 cell noCPT: qHTS for Inhibitors of human tyrosyl-DNA phosphodiesterase 1 (TDP1): qHTS in cells in absence of CPT; DT40 Tdp1-/- hTDP1 cells, no CPT, ATP luminescence, 48 h; 420,000 tested, 15% active; Potency, µM (doses to about 46.2 µM), for the others: at the highest dose activity change, negative = growth inhibition, most hits filed as inhibitors; note: potency is the fitted concentration of half-maximal effect; nearly all actives have a fitted effect of over 55% in size
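No-CPT arm: Tdp1-/-;hTDP1 DT40 cells (400/well) plus compounds, incubated ≥48 hr at 37 °C. Readout CellTiter-Glo luminescence.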
12-LOX inh: ALOX12 (human) lipoxygenase inhibition; P18054; purified 12hLO, xylenol orange hydroperoxide absorbance; Potency, µM (top dose mostly 108 µM), for the others: at the top dose activity change, negative = inhibition, most hits filed as inhibitors; 580,000 tested, 1.1% active; note: potency is the fitted concentration of half-maximal effect
Target sequence (P18054 whole entry, looked up): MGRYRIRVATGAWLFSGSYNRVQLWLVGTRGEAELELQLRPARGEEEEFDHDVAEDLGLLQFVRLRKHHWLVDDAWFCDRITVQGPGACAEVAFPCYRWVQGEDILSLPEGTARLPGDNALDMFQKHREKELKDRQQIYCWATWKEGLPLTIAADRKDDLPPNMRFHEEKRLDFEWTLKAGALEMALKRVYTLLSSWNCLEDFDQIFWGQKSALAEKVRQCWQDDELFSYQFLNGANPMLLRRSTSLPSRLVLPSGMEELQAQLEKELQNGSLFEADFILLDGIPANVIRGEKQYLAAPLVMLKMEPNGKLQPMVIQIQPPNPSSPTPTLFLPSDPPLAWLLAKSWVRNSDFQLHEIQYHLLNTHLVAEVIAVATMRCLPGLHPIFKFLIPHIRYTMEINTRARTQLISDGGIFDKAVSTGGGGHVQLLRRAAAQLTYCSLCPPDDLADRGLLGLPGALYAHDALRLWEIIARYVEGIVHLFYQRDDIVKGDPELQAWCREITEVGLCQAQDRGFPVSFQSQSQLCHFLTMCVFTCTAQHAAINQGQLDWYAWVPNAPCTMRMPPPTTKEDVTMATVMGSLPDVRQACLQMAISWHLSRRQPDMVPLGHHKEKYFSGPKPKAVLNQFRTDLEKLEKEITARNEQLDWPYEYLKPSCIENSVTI
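Purified human 12hLO (150 nM final) in 25 mM Hepes, 0.01% Triton X-100, pH 7.0 was preincubated 15 min at room temperature with compound. Then 40 uM arachidonic acid was added, 30 min. Hydroperoxide was read by Fe-XO absorbance ratio 573/405 nm.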
TDP1 cell CPT: DT40-hTDP1 cell growth loss with CPT; chicken DT40 Tdp1-/-;hTDP1 cells + 20 nM CPT, ATP luminescence, 48 h; Potency, µM (highest dose often 46.2 µM), for the others: at the top dose activity change, negative = growth inhibition, hits mostly inhibitors; 420,000 tested, 12% active; AID 686979; note: potency is the fitted concentration of half-maximal effect; nearly all actives have a fitted effect of over 55% in size
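Chicken DT40 Tdp1-/- cells stably complemented with human TDP1 were seeded at 400 cells/well in medium containing 20 nM camptothecin, exposed to pin-transferred compounds, and grown at 37 °C for at least 48 hr. Viability was read as ATP luminescence.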
IL-1B inflam inh: inhibitors of inflammasome signaling (IL-1 beta secretion) | activity change, % at 57.5 µM | 360,000 tested, 4.7% active | THP-1 LPS/ATP IL-1B secretion, AlphaLISA, 16 h; hits give low values | AID 743279; in the data active = activity change below about -50%; inconclusive = mostly about -30% to -49%
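Secreted IL-1B measured by AlphaLISA bead assay after 16 h compound exposure of THP-1 cells; compounds (final up to 57.5 uM) added 1 h before LPS (250 ng/mL) and ATP (1.25 mM) stimulation; lower signal means less secretion.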
HT1080 IDH1KD tx: kills HT-1080 cells with IDH1 knockdown; HT-1080 IDH1 knockdown viability, ATP luminescence, 48 h; 360,000 tested, 2% active; Potency, µM (top dose mostly 46.1 µM), without a hit: at the highest dose activity, negative = toxicity, actives largely listed as cytotoxic;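 note: potency is the fitted concentration of half-maximal effect; 0% = DMSO wells and -100% = cell-free medium wells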
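Using the IDH1-knockdown HT-1080 line run in the same batch and compound series as the NT line, viability after 48 h at 37 °C was determined by CellTiter-Glo luminescence and expressed as % activity.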
HT1080NT lethal: kills 2HG-producing HT-1080-NT fibrosarcoma cells | HT-1080-NT fibrosarcoma viability, CellTiter-Glo ATP luminescence, 48 h | Potency, µM (doses to about 46.1 µM), for inactives: top-dose activity, negative = less viability, actives largely listed as cytotoxic | 360,000 tested, 1.6% active | AID 686970;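 note: NT is the 2HG producing partner of a matched IDH1 knockdown line; potency is the fitted concentration of half-maximal effect; 0% = DMSO-treated cells and -100% = media-only wells without cells; nearly all actives have a fitted effect of over 55% in size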
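HT-1080-NT fibrosarcoma cells (2HG-overproducing), 750 cells/well in RPMI with 5% FBS, dosed after 2 h and incubated 48 h at 37C. CellTiter-Glo luminescence normalized to DMSO and no-cell wells; concentration-response curves fitted and classed.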
Starred values were filed as active, the others as inactive; i = inactive; ? = inconclusive; · = no result given; [ ] = another dose, or the depositor's remark. Unless noted, calls come from the whole dose curve; as a rule, active = well fitted curve in the direction sought with a large enough effect; inconclusive = small, poorly fitted or top-dose-only effect, or another doubt; inactive = no such curve, though single readings can be large; an effect the other way counts as inactive or inconclusive. Unless noted, % is set by controls: 0 for no effect and ±100 for the full control effect.

SMILES	TDP1 cell noCPT	12-LOX inh	TDP1 cell CPT	IL-1B inflam inh	HT1080 IDH1KD tx	HT1080NT lethal
O=[N+]([O-])c1cccc(S(=O)(=O)NCCNS(=O)(=O)c2cccc([N+](=O)[O-])c2)c1	-19%	-13%[22.9 µM]	3%	·	·	·
CCO[C@H]1CN(C(=O)c2ccc(OC)c(N3CCOCC3)c2)C[C@@H]1O	·	13%	·	·	·	·
OC(CNC1CCCCCC1)COc1cccc2ccccc12 (configuration not stated)	13µM*	?	16µM*	-105*	?	21µM*
CC(C)C(=O)N[C@H]1CCC2C3CC=C4C[C@@H](O)CC[C@]4(C)C3CC[C@@]21C (some centres not stated)	?	11%	-29%	62	8%	4%
CN(C)C1=NC[C@H](Cc2ccccc2)N1CCCC1CCCCC1	6.5µM*	?	7.3µM*	?	?	-16%
CCN(C(=O)COc1ccc(C(C)=O)cc1)c1cccc2ccccc12	?	1%	15µM*	?	-1%	-14%
COc1ccc(C(=O)Nc2ccc3[nH]c(-c4cccc(OC)c4)cc(=O)c3c2)cc1	0.65µM*	?	1µM*	81	?	?
CCOC(=O)CNc1c(-c2ccc(OC)cc2)nc2ccc(Cl)cn12	-14%	-8%	-10%	20	0%	3%
O=C(NCCN1CCC(n2c(=O)[nH]c3ccccc32)CC1)c1ccc(F)c(F)c1	-35%	?	0.33µM*	·	1%	-22%
Cc1ccc(NC(=O)CCCn2c(=O)c3cccn3c3cccnc32)c(C)c1	-6%	-24%	9%	·	·	·
Cc1ccc(S(=O)(=O)N2CCN(c3nc(-c4ccnnc4)nc4ccccc34)CC2)cc1	16µM*	·	?	·	11%	4%
CCOc1cc(CNc2ccc(OC)cc2)cc(Br)c1OCC(=O)NC(C)(C)C	?	-19%	?	?	0%	?
COc1ccc(OC)c(CNC(=O)CCCn2c(=O)c3cccn3c3cccnc32)c1	-22%	?	3%	·	·	·
CC(O)(c1cccc(F)c1)c1nc(-c2ccc(S(C)(=O)=O)cc2)cs1 (configuration not stated)	13µM*	-18%	16µM*	7	-21%	-9%
Cc1cc(C)c(C(O)c2ncc(-c3ccccc3F)[nH]2)c(C)c1 (configuration not stated)	?	-1%	15µM*	-20	?	?
CCCn1c(SCC(=O)c2cc(OC)ccc2OC)nnc1C(C)C	?	?	16µM*	-20	2%	8%
CCOc1ccc(C(=O)COC(=O)c2cc(C)nc3ccccc23)cc1	·	3%	·	·	·	·
COc1cc(OC)c2c(-c3cccc(-c4ccc(C#N)cc4)c3)cc(=O)oc2c1	4.1µM*	?	2.1µM*	58	-19%	?
Cc1sc2cc(C(=O)N3CCCCC3)[nH]c2c1CN1CCCCC1	·	36%	·	·	·	·
CCOC(=O)c1ccccc1NC(=O)Cn1ccn2nc3c(c2c1=O)CCCCC3	·	-2%	·	·	·	·
O=C(Nc1cccc(-c2cnc3ccccc3n2)c1)C1CC(=O)N(c2ccccc2)C1 (configuration not stated)	23µM*	364%	21µM*	i	0%	-2%
CC(C)(C)[C@H](N)C(=O)N[C@H]1CCC2C3CC=C4C[C@@H](O)CC[C@]4(C)C3CC[C@@]21C (some centres not stated)	3.7µM*	-8%	4.6µM*	-102*	?	?
CN(C(=O)CC1C(=O)NCCN1Cc1cccc(F)c1F)C1CCOCC1 (configuration not stated)	0%	7.1µM*	-6%	10	1%	-3%
COc1cc(-c2ccno2)ccc1S(=O)(=O)N1CCN(c2cccc(Cl)c2)CC1	?	?	23µM*	·	·	·
COc1ccccc1/C=C/C=N/NC(=O)c1cccs1	6.5µM*	204%	21µM*	-15	-23%	-15%
SMILES	TDP1 cell noCPT	12-LOX inh	TDP1 cell CPT	IL-1B inflam inh	HT1080 IDH1KD tx	HT1080NT lethal
COc1ccc(N(Cc2cc3ccccc3[nH]c2=O)S(=O)(=O)c2ccc(OC)cc2)cc1	?	5%	?	?	?	?
O=C(N/N=C/c1ccc2c(c1)OCO2)c1ccc2ccccc2n1	-23%	-9%	-7%	0	?	-13%
Cc1ccc(S(=O)(=O)N2CCN(S(=O)(=O)c3ccc(C)cc3)C2c2ccccc2)cc1	?	6%	18µM*	23	0%	4%
S=C(NCCSCc1ccccc1Cl)Nc1ccccc1	?	35µM*	?	-14	?	-16%
COc1ccc(C2NC(=S)N3C(c4ccc(OC)cc4)NC(=S)N23)cc1 (configuration not stated)	16µM*	?	?	0	11%	11%
O=C(COC(=O)c1cc([N+](=O)[O-])ccc1N1CCOCC1)c1ccc(F)cc1	?	159%	-23%	22	-13%	-2%
O=C(CN1CC2CC(C1)[C@H]1CCCC(=O)N1C2)NCCCN1CCCCCC1 (some centres not stated)	·	101%	·	·	·	·
CCN(CC)C(=O)C1=C(C)N(CCC2=CCCCC2)C(=O)C(CC(=O)NCc2ccco2)C1 (configuration not stated)	?	?	?	-11	0%	0%
Cc1ccc(-n2nc3ccc(N)cc3n2)cc1	2%	13%	-20%	24	-18%	-21%
CC(C)C1C(C#N)=C(N)Oc2n[nH]c(-c3ccc4ccccc4c3)c21 (configuration not stated)	10µM*	?	?	5	?	?
COc1cc2cnc(-c3ccccc3)cc2cc1OC	?	-24%	18µM*	-20	-10%	-13%
CC(C)(C)CC(C)(C)SSc1n[nH]c(=S)s1	?	35µM*	?	-73*	10%	18%
CCCNC(=O)Cn1ncc2c3ccccc3n(CCC)c2c1=O	15µM*	-13%	?	·	·	·
CCOc1ccc(N(CC(=O)NC2CCCCC2)C(=O)CCC(=O)Nc2nccs2)cc1	0%	10%	-3%	-18	6%	2%

Bioassay records from PubChem BioAssay.
